Assay results published in PubChem BioAssay (Tox21).
Inconclusive results are not listed. Unmarked numbers belong to inactive results. Active and inactive are the calls of the source. Calls come from the whole dose curve; as a rule, active = well fitted cell-killing curve with a large enough effect in the repeat runs; inconclusive = weak or mixed curves, or effect the other way; inactive = no such curve, though single readings can be large or run the other way.

assay: qHTS assay to identify small molecule antagonists of the retinoid-related orphan receptor gamma (ROR-gamma) signaling pathway - cell viability counter screen (AID 1159520); conditions: Tet-on RORgamma CHO cells viability, ATP luminescence, 16 h; series mostly up to 92.4 µM; note: nearly all actives have a fitted effect of over 50% in size
Description: U.S. Tox21 Program National Center for Advancing Translational Sciences [NCATS] NIH Chemical Genomics Center [NCGC] U.S. Environmental Protection Agency [EPA] National Institutes of Environmental Health Sciences [NIEHS] National Toxicology Program [NTP] U.S. Food and Drug Administration [FDA] Tox21 Assay Overview: Nuclear steroid hormone receptors are involved in many biological processes including inflammatory responses, cell proliferation, and apoptosis. Environmental factors or compounds disrupting these nuclear receptor pathways and gene expression may promote susceptibility to immunotoxicants and autoimmune diseases. One important group of these expression factors are the retinoid-related orphan receptors. To assess compounds that may interfere with the retinoid-related orphan receptor gamma (ROR-gamma) transcription factor, a cell-based luciferase assay was used. The CHO cell-based assay utilizes a TET-inducible ROR expression factor and ROR response element-LUC reporter gene. Reporter gene activity was induced using Doxycycline Hyclate and measured after 16 hr incubation. Tet-on ROR gamma CHO cells were used to screen against the Tox21 10K compound library for cytotoxicity by measuring the viability of the cells based on the quantitation of the ATP.
Tox21 Assay Protocol Summary: Tet-on ROR gamma CHO cells were dispensed at 1,000 cells in 4 uL of culture medium per well into white wall/solid bottom 1536-well plates using a Multidrop Combi (Thermo Scientific, Waltham, MA) dispenser. Following incubation at 37 C and 5% CO2 for 4 hr, 23 nL of compounds dissolved in DMSO, positive controls or DMSO only were transferred by a Pintool station (Kalypsys, San Diego, CA) and after 2 hr incubation at 37 C, one ul of 1 uM (final concentration) of Doxycycline Hyclate was added to all the wells by using a Flying Reagent Dispenser (FRD) (Aurora Discovery, San Diego, CA). After 16 hr incubation at 37 C and 5% CO2, 5 uL of CellTiter-Glo reagent (Promega Corporation, Madison, WI) was added to each assay plate using FRD. After 30 min incubation at room temperature, luminescence was quantified on a ViewLux plate reader (Perkin Elmer, Waltham, MA).
% is set by controls: 0 for no effect and ±100 for the full control effect.

| SMILES | outcome | activity, negative = cytotoxicity |
| --- | --- | --- |
| CC(C)CC(C)CC(C)CC(C)COC(=O)c1ccccc1C(=O)OCC(C)CC(C)CC(C)CC(C)C (stereo not given) | inactive | – |
| CN=C(NC#N)Nc1ccc(C2=NNC(=O)CC2C)cc1 (stereo not given) | inactive | – |
| Cc1cccc2nccnc12 | inactive | – |
| CCCCCOC(=O)CCC | inactive | – |
| NNc1nnc(NN)c2ccccc12 | inactive | – |
| COC(=O)[C@@H]1[C@H]2C[C@H]3c4[nH]c5ccccc5c4CCN3C[C@@H]2CC[C@@H]1O | inactive | – |
| COCCOCCOCCOCCO | inactive | – |
| CC(=O)c1ccc2c(c1)Cc1ccccc1-2 | inactive | – |
| CC(C)(C)c1n[nH]c(=S)n(N)c1=O | inactive | – |
| CC[C@H](C)C(=O)O[C@H]1C[C@H](O)C=C2C=C[C@H](C)[C@H](CC[C@@H](O)C[C@@H](O)CC(=O)O)[C@H]21 | inactive | – |
| OC[C@H](Cc1cccc(O)c1)[C@H](CO)Cc1cccc(O)c1 | inactive | – |
| COc1ccc(S(=O)(=O)N2c3ccc(Cl)cc3[C@@](O)(c3ccccc3Cl)[C@H]2C(=O)N2CCC[C@@H]2C(N)=O)cc1OC | inactive | – |
| COc1cc(NS(=O)(=O)c2ccc(N)cc2)nc(OC)n1 | inactive | – |
| CC(COC(C)(C)C)OCCCO (stereo not given) | inactive | – |
| CNC(=O)[C@H]1O[C@@H](n2cnc3c(NCc4cc(Cl)ccc4OCc4cc(C)no4)ncnc32)[C@H](O)[C@@H]1N | inactive | – |
| CCCCCCCCCCCCCC | inactive | – |
| COCCc1ccc(OCC2CO2)cc1 (stereo not given) | inactive | – |
| CCOc1cc(NC(C)=O)ccc1C(=O)OC | inactive | – |
| CC(=O)NCc1c(I)c(NC(C)=O)c(I)c(C(=O)O)c1I | inactive | – |
| COc1ccc(C2CNC(=O)C2)cc1OC1CCCC1 (stereo not given) | inactive | – |

| SMILES | outcome | activity, negative = cytotoxicity |
| --- | --- | --- |
| Cc1c(I)c(=O)n(-c2ccccc2)n1C | inactive | – |
| CCCCCCCC/C=C\CCCCCCCC(=O)OCCCC | – | -6.58% [at 19 µM] |
| O=C1c2ccccc2C(=O)c2cc(S(=O)(=O)O)ccc21 | inactive | – |
| COC(=O)CCCCCCCC(=O)OC | inactive | – |
| CCCCCCOC(=O)CC | inactive | – |
| CCCC(=O)C(C)=O | inactive | – |
| NC(CO)C(=O)NNCc1ccc(O)c(O)c1O (stereo not given) | inactive | – |
| CC(C)(C)OC(=O)c1ccc(O)cc1 | inactive | – |
| C[Si](C)=O | – | 0.127% [at 8.39 µM] |
| CCCCCCCCOS(=O)(=O)O | inactive | – |
| CC(=O)/C=C/C1C(C)=CCC(C)C1(C)C (stereo not given) | inactive | – |
| CC(C)CC(=O)O | inactive | – |
| O=C(Nc1ccc(Cl)c(Cl)c1)C1CC1 | inactive | – |
| CC(=O)Nc1cccc(C)c1 | inactive | – |
| CC(=O)CCCCn1c(=O)c2c(ncn2C)n(C)c1=O | inactive | – |
| COc1cc2c(cc1OC)C(=O)CC2 | inactive | – |
| O=S(=O)(O)CCN1CCN(CCO)CC1 | inactive | – |
| O=C(O)c1ccc(Cl)cc1Cl | inactive | – |
| CC(C)=CCOC(=O)c1ccccc1 | inactive | – |
| O=C(CS(=O)Cc1ccco1)NC/C=C\COc1cc(CN2CCCCC2)ccn1 (stereo not given) | inactive | – |
